Laboratory results published in the supplement of paper PMC6555819.

Assays:
Assay in all cases: PBM binding z-score (relative to random genomic background probes); higher = stronger binding; sequences stand for … in GC…GCGATTGACAGCGTAGAATGAAGG
[1] = tested on: RARb homodimer (NR concentration 270 nM)
Procedure, shortened: (§1)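 Binding z-scores take random background probes as their reference. They come from custom Agilent 4×180K protein-binding microarrays incubated 1 h with ligand-free nuclear receptor dimers, with antibodies against each partner (one per run) detecting binding. Scanned fluorescence was regression-normalized.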

[2] = tested on: RARg:RXRa (NR concentration 270 nM, RXRa partner concentration 90 nM)
Procedure, shortened: as §1

[3] = tested on: RARg homodimer (NR concentration 270 nM)
Procedure, shortened: as §1

[4] = tested on: RXRa DBDmut IVT, anti-RXR (DBD mutation: RXRa K156A/R161A, NR concentration 90 nM)
Procedure, shortened: as §1

[5] = tested on: RXRa homodimer (NR concentration 180 nM)
Procedure, shortened: as §1

[6] = tested on: THRa:RXRa (NR concentration 90 nM, RXRa partner concentration 90 nM)
Procedure, shortened: as §1

[7] = tested on: THRa homodimer (NR concentration 90 nM)
Procedure, shortened: as §1

[8] = tested on: VDR homodimer (NR concentration 270 nM)
Procedure, shortened: as §1

Sequence | PBM binding z-score [1] | PBM binding z-score [2] | PBM binding z-score [3] | PBM binding z-score [4] | PBM binding z-score [5] | PBM binding z-score [6] | PBM binding z-score [7] | PBM binding z-score [8]
ATCTCTAGGTAACCAAGCTCAGTGAATGCCGAAC | -0.00643 | 0.122 | -0.0382 | -0.17 | -0.107 | 0.646 | 0.537 | 0.149
CAAACTAGGTCAAGAGGTCAAATTCCGCTTCCCG | 5.63 | 8.27 | 7.69 | 2.86 | 8.31 | 4.58 | 2.73 | 4.49
AGTCAAAGTTGACTAGGTAACGTAAGATTCAGCT | 0.0886 | 0.519 | 0.771 | 0.028 | 0.242 | 0.477 | -0.555 | -0.638
AATACAGGGTCATCATAGGCCAGAGTACGCACAG | 3.57 | 5.66 | 5.42 | 3.54 | 6.89 | 4.39 | 1.78 | 3.46
TCTCGGAGGACACGAAGGTCAGAGATTTCCAGAG | 3.84 | 3.05 | 4.12 | 0.78 | 1.99 | 2.92 | 1.1 | 1.7
AAAACGAGGGCACGCTGAGTTGATAGCAGAGTAG | 1.08 | 2.13 | 2.34 | 2.08 | 1.62 | 1.94 | 0.0518 | 2.26
CGAACTAGGTCATCCAGGACAGCGAATACATTGA | 3 | 3.97 | 4.81 | 2.19 | 2.73 | 3.84 | 2.24 | 1.93
GCAGACAGGTGAAACACAGGTAACTCAGGGTGGC | 0.58 | 1.37 | 0.385 | -0.322 | 0.982 | 1.28 | -0.504 | -0.7
TCTTGTAGATCAACAGGAGGTTAAAAAAGATCGA | 0.404 | 0.947 | 0.461 | 0.247 | 0.896 | 0.886 | -0.654 | 0.215
CCTGCTAGGTCATCGTCAGCTAATCTACAGTATG | 3.08 | 4.09 | 5.07 | 2.37 | 3.06 | 2.92 | 1.19 | 0.596
TCTAGCAGGACAGAGGGTCACTCAAGAGGTACGG | 2.77 | 2.39 | 2.11 | 0.168 | 2.48 | 1.86 | -0.03 | 0.674
CTACCAAGGTGAACAAGGTCGTTGAGTACTATTC | 2.27 | 1.92 | 1.43 | 1.64 | 2.39 | 3.28 | 1.83 | 3.27
CGAACTAGGTCATCCAGGACAGAGAATACATTGA | 2.81 | 4.02 | 4.59 | 2.33 | 3.1 | 3.49 | 1.8 | 1.64
CAAACTAGCTCACAGAGGTCAAAGTCCGTGCGTA | 4.34 | 5.3 | 4.81 | 1.5 | 6.31 | 3.53 | 1.27 | 3.71
